Drawing on article PMC12136788, this text covers binding signal for 22 molecules.

Sequences and labels used below:
B1: 140276459_140277056_1559_CDS_ENSMUSG00000040945_ENSMUST00000038893|mouse|control|control (ssRNA)
RNA: GGGAGUUCUACAGUCCGACGAUCGUCUCGCGCUAUCACCAAGGAGUGUGAAUAGCCCAUGGCCACCUGUUCGGAGAAGAUGCCAUCCAGAGUCUUCACCUCCUGGGCCGCAGUAGAAGACUUGGGCUUGUGGUCCCCAUACCCCAACAGAGGAUUGAGCAUCA
B2: chr18:77696836:77696837:-_ENSMUSG00000025427_ENSMUST00000026494|mus_mus|FALSE|FALSE (ssRNA)
RNA: GGGAGUUCUACAGUCCGACGAUCUCCUCGGGAUAGAGGGAUGAGAGGGCUUAGGAAUGUAGGGAGGGGAGGGAAGACAGAGAGCAGACUUGAGGUGGGGAAAGAGGCCUGGGGGAGGGGGCACGAGUGACAAGUGAAAGGAUUCAACAGAGGAUUGAGCAUCA
B3: chr11:71671816:71671817:+_ENSG00000137522_ENST00000530137|hu_hu|FALSE|FALSE (ssRNA)
RNA: GGGAGUUCUACAGUCCGACGAUCGCGAUGAGGAUGAGGACCAUUUCAGCAUGCAUAGCUUCAUGGCCACGGUGCUUGGCAUGCAUGCGUGCGUGCUCGACCCUCAUCCAGCUCCCGUUCCCCAGCAGCACCACCUCCAACCUCCAACAGAGGAUUGAGCAUCA
B4: chr18:46858332:46858333:-_ENSG00000141627_ENST00000269445|hu_hu|FALSE|FALSE (ssRNA)
RNA: GGGAGUUCUACAGUCCGACGAUCCGACUGCUGAGGGAAAACAUGGGCCCCUGGAGGAGGUGGCUUUUCUUGUCUGAUAAAGUUAUAUAAUAAGGUCUUCACAAGUUUGCUGGUGUAUGGAAGACAUGGACCUCGCAUCAAAUACAACAGAGGAUUGAGCAUCA
B5: chr8:108054885:108054886:-_ENSMUSG00000013160_ENSMUST00000013304|mus_mus|FALSE|FALSE (ssRNA)
RNA: GGGAGUUCUACAGUCCGACGAUCUGAACGCUGGUGCAGUGUGCCUGUGAUUAGCAGGAUCACGUUGUCAAUCAUGUAGCUAUAAGUUAUGAAGUCCAGGAAGCUGGCGAGCGGCUCAUAAGCAUGGUUUCUCAUGUGGCGGAACAACAGAGGAUUGAGCAUCA
B6: chr1:35656432:35656433:-_ENSG00000116560_ENST00000357214|perfect_dup|motif|central (ssRNA)
RNA: GGGAGUUCUACAGUCCGACGAUCAGAUCUUCCGCGAUCAUCCACAAUUACAACAGCCCUUUCAAUAGGACCAAACUGGCGGAAGGCCUCUUCCAAAAGUUCGUUGGAAACAUAAGGAGAGAGAUUUCGAACAGACAGGGCUGCCAACAGAGGAUUGAGCAUCA
B7: 17381947_17386413_246_CDS_ENSMUSG00000041720_ENSMUST00000036161|mouse|control|control (ssRNA)
RNA: GGGAGUUCUACAGUCCGACGAUCGCAGAAGCUGAAGCUCUCUGCAACUGGGAGGUUACCUCUGCCUUUCCGAGCUGUGCUUUCUUCUACCCAAUACACUUUUGGAAGACCCCUGAGAAGUCGAAGAAGAUAAGGAACAACACACAACAGAGGAUUGAGCAUCA
B8: 235582851_235590549_671_CDS_ENSG00000116957_ENST00000366601|human|control|control (ssRNA)
RNA: GGGAGUUCUACAGUCCGACGAUCAUUAAGGACUUCCAGGUGUCUGAGCUGAUCAGCAAUGUGUAUCACUUCAUCCCAUGAUGACAACAGGUUUUUUGACAAAUCUACCUUUCUGAUAUUAGGACAUGCUUCAGCAACUCCUCCCAACAGAGGAUUGAGCAUCA
B9: chr17:6086338:6086339:+_ENSMUSG00000034345_ENSMUST00000039487|mus_mus|motif|central (ssRNA)
RNA: GGGAGUUCUACAGUCCGACGAUCUGACUGAAAUAUAAAAUCCAGUAGUGCUCCAAUACAGCUAGAGUGUCCAUAAAAAUCGGUCUUCUACUUAAUUCUUAGUAUCAGGUGUGUAAGUAACAAUCCACUGGAAAGUUUACAUUACAACAGAGGAUUGAGCAUCA
B10: chr16:94690093:94690094:+_ENSMUSG00000040785_ENSMUST00000117648|mus_hu|mus_mus_mus_hu_True|8_98 (ssRNA)
RNA: GGGAGUUCUACAGUCCGACGAUCGGGCUGGGAUGACAGCAGACAGCCCUCGAUUCCAGGGGGAAAAAGUCUUAGUCGAUACUAAUUAAAAAGUGUUAAUGAUUUUUGAAAAUCAGAUUACAUCUAUUUGAAUCAUAAAGCAAACAACAGAGGAUUGAGCAUCA
B11: chr5:74677807:74677808:-_ENSG00000113163_ENST00000380494|hu_mus|motif|central (ssRNA)
RNA: GGGAGUUCUACAGUCCGACGAUCACGGACACAUCGAUUGUUCAGAGGAGCACUAUCAUGAUCCACAGAAAAAUUACAAACGGUCCAAGUUUCAGGAUCAUUUUCAGUCAAGGCUGGGAUCUUUCGAAUAGCAGAAAGAUACAGCAACAGAGGAUUGAGCAUCA
B12: chr16:94690093:94690094:+_ENSMUSG00000040785_ENSMUST00000117648|mus_hu|mus_mus_mus_hu_True|48_48 (ssRNA)
RNA: GGGAGUUCUACAGUCCGACGAUCGGGCUGGGAUGACGGACACACAGCCUCGAUUCCAGGGGGAAAAAGUCUUAGUCGAUACUAAUUUAAAAAGUAUAAUGAUUUUUGAAAAUCAGAUUACAUCUAUAAAAGAUGAAAAGCAAACAACAGAGGAUUGAGCAUCA
B13: chr16:94690093:94690094:+_ENSMUSG00000040785_ENSMUST00000117648|mus_hu|mus_mus_mus_hu_True|18_98 (ssRNA)
RNA: GGGAGUUCUACAGUCCGACGAUCGGGCUGGGAUGACAGCAGACAGCCCUCGAUUCCAGGGGGAAAAAGUCUUAGUCGAUACUAAUUAAAAAGUGUUAAUGAUUUUUGAAAAUCAGAUGUAGAUUAAAAAAGAUGAAAAGCAAACAACAGAGGAUUGAGCAUCA
B14: chr16:94690093:94690094:+_ENSMUSG00000040785_ENSMUST00000117648|mus_hu|mus_mus_mus_hu_True|1_68 (ssRNA)
RNA: GGGAGUUCUACAGUCCGACGAUCGGGCUGGGAUGACGGACACACAGCCUCGAUUCCAGGGGGAAAAAAAAAUAGCCGAUACUAAUUAAAAAGUGUUAAUGAUUUUUGAAAAUCAGAUUACAUCUAUAAAAGAUGAAAGCACUUCAACAGAGGAUUGAGCAUCA
B15: chr16:94690093:94690094:+_ENSMUSG00000040785_ENSMUST00000117648|mus_hu|mus_mus_mus_hu_True|18_38 (ssRNA)
RNA: GGGAGUUCUACAGUCCGACGAUCGGGCUGGGAUGACGGACACACAGCCUCGAUUCCAGGGGGAAAAAGUCUUAGUCGAUACUAAUUAAAAAGUGUUUUUAUAAUUGGAAAAUCAGAUGUAGAUUAAAAAAGAUGAAAAGCAAACAACAGAGGAUUGAGCAUCA
B16: chr16:94690093:94690094:+_ENSMUSG00000040785_ENSMUST00000117648|mus_hu|mus_mus_mus_hu_True|18_78 (ssRNA)
RNA: GGGAGUUCUACAGUCCGACGAUCGGGCUGGGAUGACGGACACACAGCCUCGAUUCCGGUAAAAAAAAGUCUUAGUCGAUACUAAUUAAAAAGUGUUAAUGAUUUUUGAAAAUCAGAUGUAGAUUAAAAAAGAUGAAAAGCAAACAACAGAGGAUUGAGCAUCA
B17: chr16:94690093:94690094:+_ENSMUSG00000040785_ENSMUST00000117648|mus_hu|mus_mus_mus_hu_True|68_78 (ssRNA)
RNA: GGGAGUUCUACAGUCCGACGAUCGGGCUGGGAUGACGGACACACAGCCUCGAUUCCGGUAAAAAAAAAAAAUAGCCGAUACUAAUUAAAAAGUGUUAAUGAUUUUUGAAAAUCAGAUUACAUCUAUAAAAGAUGAAAAGCAAACAACAGAGGAUUGAGCAUCA
B18: chr16:94664806:94664807:+_ENSMUSG00000040785_ENSMUST00000117648|mus_hu|motif|central (ssRNA)
RNA: GGGAGUUCUACAGUCCGACGAUCAUGAUGACCCUCAAAAUAGGCAGCAGCAUUUUUAUCUGCUCUGUCAUUGGCGGCAAAAGACGGCACCACUGGUACUGAUCUUGGUAGCUGAUAUUCAGGAGAAAGGCUGGCCAAGGGUGUCAACAGAGGAUUGAGCAUCA
B19: chr7:7679991:7679992:-_ENSG00000106399_ENST00000396682|hu_hu|hu_hu_hu_mus_False|1_8 (ssRNA)
RNA: GGGAGUUCUACAGUCCGACGAUCUGGGAUGAAUCUUUUCCAGCUUCCCCACGAAGCACACGGGCCGGUCGAUAUACUGUGGUAACAUGCUGGCGUUGACGCGCGCUUUGGGGAGCUGCAUUAUGUCCACCAUGAUUAUGGUCCCAACAGAGGAUUGAGCAUCA
B20: chr13:100200574:100200575:-_ENSMUSG00000052727_ENSMUST00000064762|mus_hu|motif|central (ssRNA)
RNA: GGGAGUUCUACAGUCCGACGAUCAUAAUCUUCUUCAUCUGGGGACCUGGUUGUUUCCUCAGGCUUUUGAUAGGCAUAGCGGAAGUCACCAGGUGUCUUCCCUCCACUGUCCUUCUCCAGGCCAGGUGUGGACAAAUCUCUAUUCAACAGAGGAUUGAGCAUCA
B21: chr2:48026839:48026840:+_ENSG00000116062_ENST00000540021|hu_hu|hu_hu_hu_mus_False|58_68 (ssRNA)
RNA: GGGAGUUCUACAGUCCGACGAUCAUAGUGAGCCACUAGCGUCCUAAAUCUGGAACAGUGGCGGUCAUCUGAAAACUGACCUAUGAAAAACUUGCCCAGUGAAGUGUCCACAAAGCAAACACCAUACACACGAGUGUGACCAGACAACAGAGGAUUGAGCAUCA
B22: chrX:98862621:98862622:+_ENSMUSG00000034160_ENSMUST00000044475|mus_hu|mus_mus_mus_hu_False|48_68 (ssRNA)
RNA: GGGAGUUCUACAGUCCGACGAUCCUGCAUCUCCUUUAGAGUGUUUCCCAUAUUAGAGUAGGCAUCAGCAAAUGUAGGACUGAUUCGUAUGGCUUCUUUAUAAUGCAUCAGAGCUUCCUGCAGUUUUCCCUGCUGCUGCAGUACCAACAGAGGAUUGAGCAUCA

In all, about 24,000 sequences were measured (“enrichment r”: median about 0.99, highest 2% from about 3.7 on). The sample as a whole holds a higher share of the highest values than the screen did.

The experiment addresses T1, UNK ZnF1-3 (human, UniProt Q9C0B0 31-174).
T1 sequence: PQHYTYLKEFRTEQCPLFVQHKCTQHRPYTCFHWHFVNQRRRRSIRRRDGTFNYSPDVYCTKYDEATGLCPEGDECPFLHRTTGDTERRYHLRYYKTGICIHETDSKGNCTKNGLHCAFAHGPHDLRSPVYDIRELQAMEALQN
As to the kind of experiment: nsRBNS (natural sequence RNA bind-n-seq); RBNS binding buffer (assumed for nsRBNS): 25 mM Tris pH 7.5, 150 mM KCl, 3 mM MgCl2, 0.01% Triton X-100, 500 ug/ml BSA, 20 U/ml SUPERase-In, 4 C; UNK is unkempt and MSI1 is Musashi-1; names of the RNAs are library labels; protein concentration not given here; high values mean tight binding.
Molecule B1 gave a binding signal of 0.829 enrichment R.

B2 showed a binding signal of 2.5 enrichment R.

For B3, the binding signal came to 0.585 enrichment R.

Molecule B4 gave a binding signal of 2.32 enrichment R.

With B5, the binding signal came out at 0.896 enrichment R.

Regarding B6, the binding signal is 1.13 enrichment R.

The molecule B7 showed a binding signal of 0.848 enrichment R.

Turning to B8, the binding signal amounted to 0.938 enrichment R.

In turn, B9 yielded a binding signal of 0.812 enrichment R.

Consider B10, for which the binding signal is 0.999 enrichment R.

B11 returned a binding signal of 1.36 enrichment R.

Take B12: the binding signal turned out to be 0.836 enrichment R.

As for B13, the binding signal amounted to 4.09 enrichment R.

For the molecule B14, the binding signal turned out to be 1.12 enrichment R.

Molecule B15 registered a binding signal of 3.69 enrichment R.

B16 showed a binding signal of 3.5 enrichment R.

With B17, the binding signal was found to be 5.49 enrichment R.

B18 registered a binding signal of 1.61 enrichment R.

With B19, the binding signal stood at 0.387 enrichment R.

Regarding B20, the binding signal worked out at 0.378 enrichment R.

In turn, B21 had a binding signal of 1.18 enrichment R.

B22 yielded a binding signal of 1.06 enrichment R.
